Compounds with a hit are over-represented: about 8.1% of the library has one in this group of screens.
MCF10A rereplic – A quantitative high throughput screen for small molecules that induce DNA re-replication in MCF 10a normal breast cells | MCF 10A DNA re-replication, Hoechst nuclear intensity, 48 h | Potency, µM (titrated, usually from 46.1 µM), for the others: top-dose activity, positive = re-replication, usual class: activators | actives 2.9% (n = 350,000); also: % of control where 0% means no effect; nearly all actives have a fitted effect of over 50% in size
SW480 rereplic – A quantitative high throughput screen for small molecules that induce DNA re-replication in SW480 colon adenocarcinoma cells | SW480 DNA re-replication, Hoechst DNA content imaging, 48 h | Potency, µM (titrated, usually from 46.1 µM), without a hit: top-dose re-replication activation, usual class: activators | actives 1.8% (n = 340,000); also: % of control where 0% means no effect; nearly all actives have a fitted effect of over 55% in size
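Per well, 250 cells were exposed to pinned compound for 48 hr. Nuclear DNA was visualised with Hoechst (40 min, 37 C) and total object intensity recorded by fluorescence scanning.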
ELG1 DNA repair – qHTS screen for small molecules that inhibit ELG1-dependent DNA repair in human embryonic kidney (HEK293T) cells expressing luciferase-tagged ELG1 | actives 2.3% (n = 330,000) | Potency, µM (top dose mostly 46.1 µM), inactives show at the top dose activity change, negative = inhibition, most hits filed as inhibitors | AID 504467, 2011 | HEK293T ELG1-luciferase reporter, luminescence, 16 h; DNA damage induced by 5-fluorouridine; also: % is scaled to controls: 0 for no effect and ±100 for the full control effect; nearly all actives have a fitted effect of over 55% in size
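HEK293T cells expressing luciferase-tagged ELG1 (2,000/well) received 5-Fluorouridine plus compound or DMSO for 16 hr at 37 °C. Luciferase was read by ONE-Glo luminescence after 30 min at room temperature.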
KB-V1 MDR tox – qHTS assay for MDR1-selective chemotherapeutics: Primary screen using the drug-selected MDR subline cells KB-V1; actives 3.4% (n = 400,000); Potency, µM (series often up to 46.1 µM), actives largely listed as cytotoxic; KB-V1 MDR cells viability, CellTiter-Glo, 72 h; AID 1347076, 2019; also: % is scaled to controls: 0 for no effect and ±100 for the full control effect; nearly all actives have a fitted effect of over 60% in size
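Compound-treated KB-V1 multidrug-resistant cells, 72 h, 37 degrees C; viability by CellTiter-Glo. Fitted qHTS curves give the values.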
KB-3-1 cytotox – qHTS assay for MDR1-selective chemotherapeutics: Primary screen using the parental adenocarcinoma cell KB-3-1; KB-3-1 viability, CellTiter-Glo ATP luminescence, 72 h; Potency, µM (titrated, usually from 46.1 µM), usual class: cytotoxic; actives 1.4% (n = 400,000); AID 1347075, 2019; also: % is scaled to controls: 0 for no effect and ±100 for the full control effect; nearly all actives have a fitted effect of over 60% in size
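Parental KB-3-1 adenocarcinoma cells in phenol-red-free DMEM with 10% FBS were pin-treated with compounds at several concentrations, incubated 72 h at 37 °C, and viability read by CellTiter-Glo luminescence; concentration-effect curves were fitted after normalization.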
The depositor's hits bear a star; [ ] = remark or other dose. Calls follow the shape of the dose curve; as a rule, active = well fitted curve in the direction sought with a large enough effect; inconclusive = small, poorly fitted or top-dose-only effect, or another doubt; inactive = no such curve, though single readings can be large; an effect the other way counts as inactive or inconclusive. Potency is read from the fitted curve at half-maximal effect.

How did CCN(CC)S(=O)(=O)c1ccc(OC(C)C)c(NC(=O)C2=COCCO2)c1 do in these assays?
MCF10A rereplic: 7%; SW480 rereplic: 2%; ELG1 DNA repair: inconclusive; KB-V1 MDR tox: 7.3µM*; KB-3-1 cytotox: inactive

What do the screens show for `CCN1CCN(c2ncnc3scc(-c4ccc(OC)cc4)c23)CC1`?
MCF10A rereplic: 12%; SW480 rereplic: -8%; ELG1 DNA repair: inconclusive; KB-V1 MDR tox: inactive; KB-3-1 cytotox: inconclusive

Results for COc1cccc(-c2cn(C[C@H]3CC[C@@H]([C@@H]4CC[C@H](Cn5cc(-c6cccc(OC)c6)nn5)O4)O3)nn2)c1 ?
MCF10A rereplic: 1%; SW480 rereplic: -14%; ELG1 DNA repair: inconclusive; KB-V1 MDR tox: inactive; KB-3-1 cytotox: inactive

Results for c1ccc(-c2nnc(N3CCN(c4ccccn4)CC3)c3ccccc23)cc1 ?
MCF10A rereplic: inconclusive; SW480 rereplic: 2%; ELG1 DNA repair: 13µM*; KB-V1 MDR tox: inconclusive; KB-3-1 cytotox: inconclusive

How did CSc1cccc(NC(=S)N(CCCN2CCCC2)Cc2cccs2)c1 do in these assays?
MCF10A rereplic: -4%; SW480 rereplic: 10%; ELG1 DNA repair: 10%; KB-V1 MDR tox: inconclusive; KB-3-1 cytotox: inactive

Results for CC(=O)Cc1nsc(NC(=O)c2ccc(-c3ccc(Cl)c(Cl)c3)o2)n1 ?
MCF10A rereplic: inconclusive; SW480 rereplic: -5%; ELG1 DNA repair: 5%; KB-V1 MDR tox: inactive; KB-3-1 cytotox: inactive

What do the screens show for `COCCCNC(=O)c1ccc2c(c1)ncn2-c1ccc(C)cc1C`?
MCF10A rereplic: 21%; SW480 rereplic: -7%; ELG1 DNA repair: 3%; KB-V1 MDR tox: inactive; KB-3-1 cytotox: inactive

What do the screens show for `O=c1cc(-c2ccc(O)cc2)oc2ccc3ccccc3c12`?
MCF10A rereplic: 18µM*; SW480 rereplic: 20%; ELG1 DNA repair: inconclusive; KB-V1 MDR tox: inconclusive; KB-3-1 cytotox: inconclusive

How did C(=N\NC1=Nc2cccc3cccc1c23)/c1ccccn1 do in these assays?
MCF10A rereplic: inconclusive; SW480 rereplic: 14%; ELG1 DNA repair: inconclusive; KB-V1 MDR tox: inconclusive; KB-3-1 cytotox: 23µM*

How did Cc1ccccc1NC(=O)N1CCCC(c2nc(-c3ccc(F)cc3)no2)C1 (stereo unspecified) do in these assays?
MCF10A rereplic: 3%; SW480 rereplic: 5%; ELG1 DNA repair: inconclusive; KB-V1 MDR tox: 15µM*; KB-3-1 cytotox: inactive

Results for Cn1cnc(C(=O)NC2CCN(C(=O)OC(C)(C)C)CC2)c1C(=O)NC1CCN(C(=O)OC(C)(C)C)CC1 ?
MCF10A rereplic: inconclusive; SW480 rereplic: -9%; ELG1 DNA repair: 10µM*; KB-V1 MDR tox: inactive; KB-3-1 cytotox: inactive

What do the screens show for `O=C(O)CCCNC(=O)C(c1ccccc1)c1ccccc1`?
MCF10A rereplic: inconclusive; SW480 rereplic: -2%; ELG1 DNA repair: 7%; KB-V1 MDR tox: inactive; KB-3-1 cytotox: inactive

What do the screens show for `COc1cccc(CNn2c(-c3cccc(C)c3)nc3ccccc3c2=O)c1O`?
MCF10A rereplic: -3%; SW480 rereplic: 1%; ELG1 DNA repair: 16µM*; KB-V1 MDR tox: inactive; KB-3-1 cytotox: inactive

Results for Cc1cccc(OCC(=O)Nc2ccccc2N2CCCC2)c1C ?
MCF10A rereplic: inconclusive; SW480 rereplic: inconclusive; ELG1 DNA repair: 1%; KB-V1 MDR tox: inconclusive; KB-3-1 cytotox: inconclusive

Results for O=C(NCC(c1ccco1)N1CCCC1)c1ccc(Cl)c(S(=O)(=O)N2CCc3ccccc32)c1 (stereo unspecified) ?
MCF10A rereplic: inconclusive; SW480 rereplic: inconclusive; ELG1 DNA repair: inconclusive; KB-V1 MDR tox: 1.6µM*; KB-3-1 cytotox: 2.3µM*
